# Measurements reported in PubChem BioAssay (NCI).
# About 83,000 compounds went through this panel and 20% of them were active in at least one assay; those are over-represented in the sample as a whole.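 Treatment: one concentration, 48 hours, 96-well format. Scoring: percent growth, with anything below 10 considered active.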 The source made the active and inactive calls.
# Key:
# Test in all cases: NCI-60 one-dose screen, 48 h (100 = growth as untreated, 0 = no growth, -100 = all killed)
# Conditions in all cases: 10 µM
# DU-145 prostate = tested on: DU-145 prostate
# K-562 leukemia = tested on: K-562 leukemia
# MALME-3M melanoma = tested on: MALME-3M melanoma
# MDA-MB-231 breast = tested on: MDA-MB-231 breast
# SF-268 CNS = tested on: SF-268 CNS
# SF-295 CNS = tested on: SF-295 CNS
# SF-539 CNS = tested on: SF-539 CNS
# UACC-257 melanoma = tested on: UACC-257 melanoma
# M14 melanoma = tested on: M14 melanoma
# HCT-15 colon = tested on: HCT-15 colon
# HT29 colon = tested on: HT29 colon
# SNB-75 CNS = tested on: SNB-75 CNS
# SNB-19 CNS = tested on: SNB-19 CNS
# U251 CNS = tested on: U251 CNS
# PC-3 prostate = tested on: PC-3 prostate
# SK-MEL-5 melanoma = tested on: SK-MEL-5 melanoma
# LOX IMVI melanoma = tested on: LOX IMVI melanoma
# SK-MEL-28 melanoma = tested on: SK-MEL-28 melanoma
# UACC-62 melanoma = tested on: UACC-62 melanoma
Compound,growth (DU-145 prostate),growth (K-562 leukemia),growth (MALME-3M melanoma),growth (MDA-MB-231 breast),growth (SF-268 CNS),growth (SF-295 CNS),growth (SF-539 CNS),growth (UACC-257 melanoma),growth (M14 melanoma),growth (HCT-15 colon),growth (HT29 colon),growth (SNB-75 CNS),growth (SNB-19 CNS),growth (U251 CNS),growth (PC-3 prostate),growth (SK-MEL-5 melanoma),growth (LOX IMVI melanoma),growth (SK-MEL-28 melanoma),growth (UACC-62 melanoma)
O=c1[nH]c2ccccc2cc1CSc1ccc(Nc2nccc(-c3ccc4ccccc4c3)n2)cc1,25.5% (inactive),64% (inactive),39% (inactive),30.5% (inactive),72.1% (inactive),89.6% (inactive),16.1% (inactive),105% (inactive),69.8% (inactive),30.6% (inactive),49.9% (inactive),111% (inactive),71.2% (inactive),20% (inactive),1.09% (active),77% (inactive),3.77% (active),65.7% (inactive),–
Cn1cc(/C=N/Nc2ccnc3cc(Cl)ccc23)c2ccccc21,-92.7% (active),2.82% (active),-82.1% (active),-90.4% (active),-73.9% (active),-93.9% (active),-92% (active),-71% (active),-66.9% (active),-92.2% (active),-40.1% (active),-85.8% (active),-79.8% (active),-49.8% (active),–,-98.2% (active),-83.7% (active),–,-66.1% (active)
C=C[C@@]12CN3CC[C@]1(O)[C@@](C(=O)OC)(CO2)c1[nH]c2ccccc2c1C3,68.3% (inactive),33.9% (inactive),95.5% (inactive),76.9% (inactive),85.3% (inactive),71% (inactive),71.9% (inactive),49.7% (inactive),64.4% (inactive),63.7% (inactive),92.7% (inactive),105% (inactive),84.4% (inactive),81.8% (inactive),41.3% (inactive),18.3% (inactive),67.2% (inactive),89.4% (inactive),–
O=C(CSc1nnc(-c2c[nH]c3ccccc23)n1-c1ccccc1)Nc1ccc(C(=O)/C=C/c2cccc([N+](=O)[O-])c2)cc1,95.9% (inactive),86.1% (inactive),90.9% (inactive),91.7% (inactive),78.8% (inactive),88.4% (inactive),89.6% (inactive),102% (inactive),94.1% (inactive),84.1% (inactive),101% (inactive),99.8% (inactive),86.5% (inactive),92.5% (inactive),–,91.3% (inactive),75.6% (inactive),102% (inactive),76.5% (inactive)
CCOC(=O)c1c(CSc2ccccc2)n(C)c2cc(CN(C)C)c(O)c(CN(C)C)c12,60.8% (inactive),19.7% (inactive),-15.3% (active),16% (inactive),71.3% (inactive),46.9% (inactive),50.5% (inactive),54.3% (inactive),47.6% (inactive),20.5% (inactive),19.8% (inactive),89.4% (inactive),60.2% (inactive),30% (inactive),25.1% (inactive),36.4% (inactive),–,48.6% (inactive),48.2% (inactive)
OCc1[nH]nc2cc(Nc3ncc4ccc(Br)c(OC5CCC(O)CC5)c4n3)ccc12 (stereo not drawn),11.6% (inactive),11.4% (inactive),-63.4% (active),-10.2% (active),7.67% (active),-49.8% (active),-83.3% (active),-18.2% (active),-58.9% (active),-5.87% (active),-41.1% (active),-44.1% (active),6.37% (active),8.55% (active),9.54% (active),-99.1% (active),-81.5% (active),-68.7% (active),–
CN1CCN(Cc2ccc(C(=O)Nc3cccc(Nc4ccc5c(O)cccc5n4)c3)cc2C(F)(F)F)CC1,-1.97% (active),8.33% (active),-95.9% (active),-59.5% (active),2.2% (active),-69.3% (active),-91.5% (active),-78.7% (active),-87.3% (active),-25.4% (active),-50.8% (active),33.1% (inactive),-64.3% (active),-35.3% (active),10.8% (inactive),-100% (active),–,-95% (active),-79.9% (active)
C/C(=N\NC(N)=S)c1ccc(Nc2nc(SC(C)C)nc(-c3ccccc3)c2C#N)cc1,70.5% (inactive),87.2% (inactive),55.7% (inactive),40.5% (inactive),54.8% (inactive),44.3% (inactive),30.7% (inactive),85.1% (inactive),77.4% (inactive),77.1% (inactive),57.9% (inactive),104% (inactive),63.5% (inactive),32% (inactive),59.2% (inactive),75.5% (inactive),–,80.9% (inactive),48.1% (inactive)
